The list is not random: actives were taken first. Their share in the collection is about 3.1%.
SKKanGAS inh = S. pyogenes SKKanGAS growth inhibitors in kanamycin, primary screen, streptokinase expression inhibitor project, SKKanGAS strain, BacTiter-Glo luminescence. inhibition, % at 7.5 µM. 1.3% of 300,000 active. 6 h;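 active = mean replicate score, as percent of positive control median, at least 50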;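 note: strain carries kanamycin resistance gene driven by streptokinase promoter and grows in 40 µg/ml kanamycin; loss of luminescence reflects streptokinase promoter inhibition or plain growth inhibition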
PP5 inh = PP5 phosphatase inhibitors, primary screen, biochemical, fluorescence. purified PP5c, OMFP substrate fluorescence. inhibition, % at 6.7 µM. 0.18% of 320,000 active;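 active = inhibition above the campaign's mean inhibition across all tested compounds plus 3 SD, cut at about 9.5% in these data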
CSC inhib = cancer stem cell viability inhibitors, primary screen, luminescence; inhibition, % at 7.5 µM; AID 2717, 2010; 1.1% of 300,000 active; cancer stem cell-like cells viability; in the data active = inhibition above about 75%; tested in HMLE shEcad cells
Beta cell apopt = inhibitors of cytokine-induced beta cell apoptosis, primary screen, luminescence. INS-1E cytokine-induced death, ATP luminescence, 48 h; percent of positive-control rescue, neutral wells zero. protection from apoptosis, % (no concentration beside the values). 0.8% of 300,000 active. AID 435005, 2010;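 active = Every replicate reaches about 75%, or at least half do and their mean reaches it too, limit read from the data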;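 note: higher means more ATP so stronger rescue from cytokine killing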
PP1 inh = PP1-alpha phosphatase inhibitors, primary screen, counter-screen for PP5 inhibitor project, biochemical, fluorescence, OMFP substrate, single point; Serine/threonine-protein phosphatase PP1-alpha catalytic subunit (Homo sapiens), P62136; purified PP1alpha; inhibition, % at 6.7 µM; 0.9% of 320,000 active; AID 2235, 2010;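 active = inhibition above the mean inhibition of all tested compounds plus 3 SD, computed separately for each screening campaign, cut at about 15% in these data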
Target sequence (P62136 whole entry, looked up): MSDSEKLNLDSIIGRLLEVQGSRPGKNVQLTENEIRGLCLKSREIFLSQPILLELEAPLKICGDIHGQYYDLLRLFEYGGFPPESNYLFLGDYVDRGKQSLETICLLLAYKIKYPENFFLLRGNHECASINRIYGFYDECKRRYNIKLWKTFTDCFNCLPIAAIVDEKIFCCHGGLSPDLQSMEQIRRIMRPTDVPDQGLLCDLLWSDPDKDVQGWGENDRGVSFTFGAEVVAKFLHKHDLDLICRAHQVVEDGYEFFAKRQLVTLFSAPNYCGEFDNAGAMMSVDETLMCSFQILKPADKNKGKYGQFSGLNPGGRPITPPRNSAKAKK
Of the large screens only hits and unclear results are named; the others gave an inactive call.

CC(C)c1nnc(NC(=O)COc2ccc3c(c2)OCO3)s1	none
Oc1ccccc1/C=N/NC(=S)NC1CC2CC1C1C=CCC21 (stereo not given)	SKKanGAS inh 93, CSC inhib 100
CCOC(=O)c1cnc(-n2nc(C)cc2C)nc1NCCO	none (no result: CSC inhib)
CC(=O)c1c(C)[nH]c(C(=O)NCCc2c[nH]c3ccccc23)c1C	none
COc1ccc(-c2cc(-c3ccc(Cl)cc3)n[nH]2)c(O)c1	SKKanGAS inh inconclusive
Cc1cc(C)nc(-n2ncc3c2CC(c2cccc(Cl)c2)CC3=O)n1 (stereo not given)	CSC inhib 81
O=C(N/N=C/c1cc(Br)ccc1OC(=O)c1ccc(Br)cc1)c1ccncc1	Beta cell apopt 92 (no result: CSC inhib)
COc1cccc(CN(C)C(=O)c2cc(COc3ccc4ncccc4c3)on2)c1	Beta cell apopt 76.5
CC(=O)N(C(C)=O)c1ccc2nc(C)[nH]c(=O)c2c1	none
Cc1ccc2[nH]c(O)c(N=NC(=O)C3CC3c3ccccc3)c2c1Br (stereo not given)	none
Oc1ccc2ccccc2c1N=Nc1ccccc1F	none
COCCCn1c(=O)/c(=C\c2ccccc2OC(C)C)s/c1=C(/C#N)C(=O)Nc1ccc(C(=O)O)cc1	SKKanGAS inh 54
CCOc1ccc(-c2nnc(NC(=O)Cc3cc(OC)c(OC)c(OC)c3)o2)cc1	none
Cc1ccc(NC(=O)Cn2c(O)c(N=NC(N)=O)c3ccccc32)cc1	none (no result: CSC inhib)
COc1ccccc1C(=O)OC(C)CN1CCN(C)CC1 (stereo not given)	none (no result: Beta cell apopt)
COc1ccc(NC(=O)Cc2coc3ccc4ccccc4c23)cc1S(=O)(=O)N1CCOCC1	none
COc1cccc(/C=N/NC(=S)Nc2cccc(C(=O)O)c2)c1O	none (no result: SKKanGAS inh)
Cc1ccnc(NC(c2cccnc2)c2ccc3cccnc3c2O)c1 (stereo not given)	SKKanGAS inh inconclusive
Cc1nc(-c2ccccc2)c(-c2ccccc2)[nH]1	none
O=C1[C@H]2C(c3ccccc3)=NN(c3ccccc3)[C@H]2C(=O)N1c1ccccc1	SKKanGAS inh 88.7
Cn1nnnc1SCC1=C(C(=O)O)N2C(=O)C(NC(=O)C3CC3c3ccccc3)C2SC1 (stereo not given)	SKKanGAS inh 101
COc1ccc(C)cc1N1C(=N)/C(=C2/Nc3ccccc3S2)C(c2ccccc2)C1=O (stereo not given)	CSC inhib 111.9 (no result: SKKanGAS inh)
C/C(=N\NC(=O)c1ccc(Cl)cc1)c1ccccn1	SKKanGAS inh 87, CSC inhib 98, Beta cell apopt 105
Cc1[nH]n(-c2ncc(-c3ccccc3)s2)c(=O)c1C(c1ccc(Br)cc1)C(C#N)C#N (stereo not given)	SKKanGAS inh 86 (no result: CSC inhib)
CC(=O)Oc1c(Cl)cc(N(C(C)=O)S(=O)(=O)c2ccccc2)c2ccccc12	Beta cell apopt 95
Cc1cccc(OCC(=O)Nc2ccccc2N2CCCCC2)c1C	SKKanGAS inh 70
CCCN1C(=O)c2[nH]nc(-c3cc(Cl)c(C)cc3O)c2C1c1ccc(O)c(OC)c1 (stereo not given)	none
CC(=O)N(C)c1ccc(OCC(O)Cn2c3ccc(Cl)cc3c3cc(Cl)ccc32)cc1 (stereo not given)	SKKanGAS inh 65, CSC inhib 105
C/C(=N\NC(=O)c1cc(-c2cccnc2)nc2ccccc12)c1ccc(O)cc1O	CSC inhib 100, Beta cell apopt 90
Cc1ccc(NS(=O)(=O)c2ccc(N3CCN(c4ccc(O)cc4)CC3)c([N+](=O)[O-])c2)c(C)c1	CSC inhib 83.1
Cc1occc(=O)c1OC(=O)Nc1ccc(Cl)c(Cl)c1	Beta cell apopt 106 (no result: SKKanGAS inh)
CCN(CC)C(=O)Cn1c(C)c(/C=C/c2cc[n+](C)cc2)c2ccccc21	none
O=C(C[n+]1cnn(CC(=O)c2ccc(Cl)cc2Cl)c1)c1ccc([N+](=O)[O-])cc1	SKKanGAS inh 93, PP1 inh 17
O=C(OCC(=O)N1CCOCC1)c1ccccc1OCc1ccc(Cl)cc1	none (no result: SKKanGAS inh, PP5 inh, CSC inhib, PP1 inh)
O=C1CC2(CCN(C(=O)c3cccc(Br)c3)CC2)Oc2ccccc21	none
O=C(c1ccc(Cl)cc1)c1cnc(Nc2ccccc2Cl)s1	SKKanGAS inh 75
CNC(=O)/C(C#N)=C/c1c(N2CCCCCC2)nc2c(C)cccn2c1=O	none
COC(=O)c1cc(=O)n(Cc2cccs2)c(=Nc2ccc(F)cc2)s1	CSC inhib 121
O=C1c2ccccc2C2=Nc3ccccc3SC(c3cccc(F)c3)C12 (stereo not given)	SKKanGAS inh 79
CN(C)S(=O)(=O)c1ccc(C(=O)Nc2nnc(-c3cccs3)o2)cc1	none
O=C(NCc1ccc(Cl)cc1)c1cc(=O)[nH]c2ccccc12	none
CCC(CO)Oc1cc(NCc2ccc(C)c(C)c2)c2ncn(C(C)C)c2c1 (stereo not given)	Beta cell apopt 101 (no result: SKKanGAS inh, PP5 inh, CSC inhib, PP1 inh)
Oc1cccc2ccc(Nc3ccccn3)nc12	CSC inhib 103.6, Beta cell apopt 105.9
Cc1nc(NCCc2ccc(S(N)(=O)=O)cc2)c2c3c(sc2n1)CCC3	none
Clc1ccccc1Sc1ccc(-c2ccccn2)s1	SKKanGAS inh 62
Cc1cc(C)n(CC(=O)NC2C(=O)N3C(C(=O)O)=C(CSc4nnc(C)s4)CSC23)n1 (stereo not given)	none (no result: SKKanGAS inh)
CCn1c(=O)[nH]c(=O)c2c(N)c(C(=O)c3cc(F)ccc3F)sc21	none
COC(=O)c1cc(=O)n(CCc2ccccc2F)c(=Nc2ccc(F)c(Cl)c2)s1	CSC inhib 122, Beta cell apopt 76
CCN(CC)S(=O)(=O)c1cccc(NC(=O)CNc2cccc(S(=O)(=O)N3CCCC3)c2)c1	Beta cell apopt 112
O=C(CN1CCc2ccccc2C1)Nc1ccccc1N1CCCCCC1	SKKanGAS inh 86 (no result: Beta cell apopt)
O=C(/C=C/c1ccc2c(c1)OCO2)Nc1cccnc1	CSC inhib 83
C=CCC(=O)NC1CC(C)(C)Cc2c1cnn2-c1ccccc1C (stereo not given)	none
O=C(CSc1nnc(NC(=O)C2CC(=O)N(c3ccc(F)cc3)C2)s1)NCc1ccco1 (stereo not given)	SKKanGAS inh 54 (no result: Beta cell apopt)
CCCCN(C(=O)c1cc(S(=O)(=O)N2CCCCCC2)ccc1OC)c1c(N)n(CCC)c(=O)[nH]c1=O	none
O=C(/C=C/c1ccc2c(c1)OCO2)Nc1nc(-c2ccccc2)cs1	CSC inhib 99 (no result: Beta cell apopt)
Cc1ccc(S(=O)(=O)NCc2ccc(C(=O)NCCN(Cc3ccccc3)C(C)C)cc2)cc1	none
O=C(NC(=S)Nc1cc([N+](=O)[O-])ccc1O)c1ccc2c(c1)OCO2	SKKanGAS inh 79
CCN(CC(=O)NCc1cccs1)C(=O)/C=C/c1ccc(OC)c(OC)c1	none
Cn1c(SCc2cccc(F)c2)nnc1-c1ccccn1	none
CCOc1ccc(Cl)cc1S(=O)(=O)n1cnc2cc(C)c(C)cc21	SKKanGAS inh 52
CCOc1cc(CNn2cnnc2SCC(=O)NC(C)(C)C)ccc1OCC(=O)NC(C)(C)C	none
COc1cc(-c2c(-c3ccsc3)sc3ccccc23)cc(OC)c1OC	none (no result: SKKanGAS inh)
O=C(N/N=C/c1ccc(OC(=O)c2ccc(Br)cc2)cc1)c1ccncc1	none
CC(=O)N(C)c1ccc(OCC(O)Cn2c(C)nc3ccccc32)cc1 (stereo not given)	none
O=C(Nc1cccc(Cl)c1N1CCCC1)c1ccc([N+](=O)[O-])o1	CSC inhib 100.1 (no result: SKKanGAS inh)
C/C(=N\Nc1ccc2nncn2n1)c1ccc(Br)s1	none
C=C(C)COc1ccc(-c2[nH]ncc2-c2ccc(Br)cc2)c(O)c1	SKKanGAS inh 65
Cc1ccc(/C=C2\SC(=S)N(CCCC(=O)Nc3ccccc3C(=O)O)C2=O)cc1	none
CCC(=O)Oc1ccc(-c2nc(-c3cccnc3)no2)cc1	SKKanGAS inh 56

Assay outcomes as filed in PubChem.
